Screening data as filed in PubChem.
MazF activator – activators of E. coli MazEF toxin-antitoxin RNase. AID 504720. FAM/BHQ RNA-DNA oligo cleavage fluorescence, 5 h. P0AE70. activation, % at 20 µM. hit rate 0.32% among 350,000; in the data active = activation above about 50%
Target sequence (P0AE70 whole entry, looked up): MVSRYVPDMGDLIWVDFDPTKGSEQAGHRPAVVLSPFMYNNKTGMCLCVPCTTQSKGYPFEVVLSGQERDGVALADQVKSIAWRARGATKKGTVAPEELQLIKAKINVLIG
BoNT A protease – blocks Botulinum neurotoxin A light chain protease; multiplex microsphere protease substrate cleavage, flow cytometry; inhibition, % at 10 µM; hit rate 0.17% among 360,000; AID 588499
Bead autofluor – flagged as autofluorescent in microsphere protease counterscreen; compound autofluorescence counterscreen, microsphere flow cytometry; hits give high values; fluorescence intensity (test concentration not listed); hit rate 3.1% among 360,000; in the data active = fluorescence intensity above about 16000; inconclusive = no clear call, values can overlap the other calls
Anthrax LF inh2 – anthrax lethal factor protease inhibition; P15917; multiplex microsphere protease cleavage assay, LF; inhibition, % at 10 µM; hit rate 0.12% among 360,000; AID 588501
BoNT-F LC inh – blocks Botulinum neurotoxin F light chain protease. hit rate 0.22% among 360,000. inhibition, % at 10 µM. AID 588497. Multiplex microsphere protease cleavage assay, flow cytometry; in the data active = inhibition above about 35%, passing the limit was not always enough; inconclusive = no clear call, values can overlap the other calls
Numbers stand for hits; n = inactive; u = inconclusive; x = no result shown; + = active, no number. A selection: hits, their analogues and other compounds. The true share with any hit is near 3.7%. Rule as the data show it, unless noted: active = inhibition above about 30%; inconclusive = no clear call, values can overlap the other calls; inactive = below that.

SMILES	MazF activator	BoNT A protease	Bead autofluor	Anthrax LF inh2	BoNT-F LC inh
CCC(CC)COC(=O)C1=C(C)NC(=O)NC1c1ccc2c(c1)OCO2 (stereo unspecified)	n	n	n	n	n
COc1ccc(C(=O)Nn2c(SCC(=O)N3CCC(C)CC3)nc3ccccc3c2=O)cc1	n	u	20975	n	n
Cc1nc2ccc(NC(=O)c3ccccc3)cc2c(=O)n1Cc1ccc(F)cc1	n	n	n	n	n
CCOC(=O)CSc1nnc(NCC(=O)OC)c(=O)[nH]1	n	n	21379	n	n
Cc1ccc(C#N)c(SCc2cc3c(cc2Cl)OCO3)n1	58.9	n	n	n	n
Cc1ccc(-c2cc(C)nc3nc(N)nn23)cc1	n	n	16426	n	n
O=C(/C=C/c1ccc2c(c1)OCO2)NCCS(=O)(=O)N1CCN(c2ccccc2)CC1	n	n	n	n	n
O=C(CN1C(=O)c2ccccc2S1(=O)=O)N1CCOCC1	n	n	20391	n	n
Cc1ccc(CNC(=O)C2CC(=O)OC23CCCC3)c(C)c1 (stereo unspecified)	n	n	16440	n	n
O=c1oc(/C=C/c2ccco2)nc2sc3c(c12)CCC3	141.1	n	n	n	n
Cc1nn(-c2ccccc2)c(OC(=O)c2cccs2)c1S(=O)(=O)c1ccc([N+](=O)[O-])cc1	n	n	16331	n	n
CCCN(CCC)c1nc(N)c(C#N)c(CC#N)c1C#N	134	n	n	n	n
O=C1Cc2cc(S(=O)(=O)N3CCN(c4cccc(Cl)c4)CC3)ccc2N1	n	n	n	n	n
Cc1cc(S(=O)(=O)NCC(C)C)ccc1OCC(=O)N1CCOCC1	n	n	n	n	u
CCCCCCN1C=CC(=C/C=C(\C#N)C(=O)OCC)C=C1	n	n	24837	n	n
N#CC1=C(SCC(=O)NC2CC2)NC(=O)C(C#N)C12CCCCC2 (stereo unspecified)	n	n	20178	n	n
c1ccc2c(c1)NC1(CCCCCC1)n1c-2nc2ccccc21	n	x	x	x	x
O=C(CSc1nnc(Cc2ccccc2)n1-c1ccccc1)NNC(=O)Cc1ccccc1	n	n	21981	n	n
CCN(CC)C(=O)c1ccc(-c2nnc(Nc3ccc(O)cc3)c3ccccc23)cc1	n	n	n	n	n
CCC(CO)NCc1ccc(Br)cc1 (stereo unspecified)	n	n	n	n	n
Cc1ccc(N2C(=O)C3C(C2=O)C2C=CC3C23CC3)cc1 (stereo unspecified)	n	u	19890	n	n
Cc1cccc(-n2c(-c3csc(C(C)C)c3)n[nH]c2=S)c1	n	n	20031	n	n
COCCCNC(=O)c1ccc2c(=O)n(C3CCCC3)c(=S)[nH]c2c1	n	n	18736	n	n
COc1ccc(NC(=O)C2CCN(S(=O)(=O)c3ccc(C)cc3)CC2)cc1OC	n	n	25551	n	n
O=C(CN1CCCCCC1)Nc1cccc(Br)c1	n	n	20288	n	n
SMILES	MazF activator	BoNT A protease	Bead autofluor	Anthrax LF inh2	BoNT-F LC inh
O=S(=O)(c1cccc(S(=O)(=O)N2CCCC2)c1)N1CCCCC1	n	n	n	n	n
COc1cc2nc(/C=C/c3cc(OC)c(OC)c(OC)c3)sc2cc1SC	n	54	n	n	n
CCn1ncc(C2=NOC(C(=O)NCc3ccccc3)C2)c1C (stereo unspecified)	n	u	26555	n	n
Cc1nc(C(=O)NNC(=O)c2ccc(C(F)(F)F)cc2)cs1	n	x	x	x	x
CC1(C)SC(=S)N(Cc2ccc3c(c2)OCO3)C1N(O)C(=O)NC1CCCCC1 (stereo unspecified)	n	n	u	n	n
CC1CCCC(C)N1C(=O)Cc1ccccc1 (stereo unspecified)	n	n	n	n	n
COc1cccc(NC(=S)NCc2ccc3c(c2)cc(C)n3C)c1	n	53.6	n	n	n
c1ccc(CCc2nn3c(Cn4nnc5ccccc54)nnc3s2)cc1	n	n	n	n	n
Cc1cccc(NC(=O)/C(C#N)=C\c2cccnc2)c1	n	n	17179	n	n
CC(NC(=O)C1CCCN(C(=O)N(C)C)C1)c1ccccc1 (stereo unspecified)	n	n	20508	n	n
Cn1c(-c2sc(=S)n(-c3ccccc3)c2N)nc2ccccc21	n	n	n	n	n
CCn1cc([N+](=O)[O-])c(C(=O)N2CCOCC2)n1	n	n	n	n	n
O=C(CSc1n[nH]c(-c2cccs2)n1)NCc1ccc2c(c1)OCO2	n	n	22840	n	n
COC(=O)c1c(NC(=O)C2CC=CCC2C(=O)O)sc(C)c1C (stereo unspecified)	n	u	22701	n	n
CN1CCN(S(=O)(=O)c2ccc(NC(=O)c3cccs3)cc2)CC1	n	n	n	n	n
O=C(OCc1ccc(C(=O)c2ccccc2)cc1)c1cccc(-c2nnc(-c3ccccc3)o2)c1	n	n	n	n	n
